Holding throughout (test): DAPPL (digital affinity profiling via proximity ligation, sequencing); 10 mM Tris-HCl pH 7.5, 50 mM NaCl, 1 mM DTT, 4% glycerol, room temperature, 30 min; GST-TFs on glutathione beads, 16-mer random dsDNA library, 0.1% formaldehyde crosslink after washing; high values mean tight binding
Holding throughout (conditions): protein: recombinant; tags: N-terminal GST; dsDNA, one strand shown

For one experiment, the target named is T1, FLI1 (Homo sapiens, UniProt Q01543 1-452).
T1 sequence: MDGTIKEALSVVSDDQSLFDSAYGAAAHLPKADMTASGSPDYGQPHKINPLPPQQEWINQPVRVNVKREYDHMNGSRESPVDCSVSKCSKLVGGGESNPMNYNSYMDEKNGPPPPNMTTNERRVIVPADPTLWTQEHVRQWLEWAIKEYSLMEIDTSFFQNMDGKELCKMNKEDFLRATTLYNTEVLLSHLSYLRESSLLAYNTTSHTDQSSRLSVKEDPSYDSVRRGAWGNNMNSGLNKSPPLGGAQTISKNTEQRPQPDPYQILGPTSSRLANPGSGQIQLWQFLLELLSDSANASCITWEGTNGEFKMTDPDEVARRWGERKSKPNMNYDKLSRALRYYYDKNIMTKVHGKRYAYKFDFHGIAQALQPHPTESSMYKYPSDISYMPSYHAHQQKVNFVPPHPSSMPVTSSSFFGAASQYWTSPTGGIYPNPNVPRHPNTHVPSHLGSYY
In outline: (§1)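 Each value of binding signal is a hexamer's read frequency for a factor divided by the same hexamer's frequency in the tag-only sample. Barcoded, bead-captured GST fusions of human transcription factors made in yeast were pooled with that sample and incubated with 200 nmole of a random double-stranded 16-mer DNA library in Tris/NaCl/DTT/glycerol buffer at room temperature for 30 min. Washing, 0.1% formaldehyde crosslinking, proximity ligation, PCR and Illumina NextSeq500 sequencing followed.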

The target in a further experiment is T2, GABPA (Homo sapiens, UniProt Q06546 1-454).
T2 sequence: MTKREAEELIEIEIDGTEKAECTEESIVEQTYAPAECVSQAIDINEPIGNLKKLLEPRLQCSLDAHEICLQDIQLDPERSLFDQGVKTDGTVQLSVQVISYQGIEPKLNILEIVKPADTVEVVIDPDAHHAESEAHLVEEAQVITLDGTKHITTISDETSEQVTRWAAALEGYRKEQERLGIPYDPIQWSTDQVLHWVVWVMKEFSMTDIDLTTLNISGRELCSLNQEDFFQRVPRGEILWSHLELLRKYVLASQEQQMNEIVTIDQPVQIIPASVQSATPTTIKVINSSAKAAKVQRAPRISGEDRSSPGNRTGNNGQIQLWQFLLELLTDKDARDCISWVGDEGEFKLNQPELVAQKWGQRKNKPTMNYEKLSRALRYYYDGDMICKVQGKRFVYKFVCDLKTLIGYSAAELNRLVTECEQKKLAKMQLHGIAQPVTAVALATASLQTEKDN
In outline: as §1

The next experiment addresses T3, ERG (Homo sapiens, UniProt P11308 1-479).
T3 sequence: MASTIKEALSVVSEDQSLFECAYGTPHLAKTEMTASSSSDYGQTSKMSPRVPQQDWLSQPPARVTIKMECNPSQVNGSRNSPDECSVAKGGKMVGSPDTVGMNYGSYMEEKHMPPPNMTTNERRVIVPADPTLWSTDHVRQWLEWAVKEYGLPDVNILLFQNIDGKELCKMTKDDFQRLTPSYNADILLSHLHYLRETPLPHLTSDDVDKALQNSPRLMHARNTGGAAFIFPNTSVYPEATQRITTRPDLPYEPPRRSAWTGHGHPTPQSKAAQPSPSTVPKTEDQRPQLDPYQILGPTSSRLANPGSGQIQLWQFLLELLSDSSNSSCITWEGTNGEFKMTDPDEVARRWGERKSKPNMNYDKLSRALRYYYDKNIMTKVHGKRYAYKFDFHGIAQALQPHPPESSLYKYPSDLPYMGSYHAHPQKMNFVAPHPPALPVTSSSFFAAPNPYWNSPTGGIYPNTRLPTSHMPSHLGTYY
The gist of the method: as §1

Another experiment concerns the target ELF1 (Homo sapiens, UniProt P32519 1-619). In outline:
as §1

The target in a further experiment is T4, EHF (Homo sapiens, UniProt Q9NZC4 1-300).
T4 sequence: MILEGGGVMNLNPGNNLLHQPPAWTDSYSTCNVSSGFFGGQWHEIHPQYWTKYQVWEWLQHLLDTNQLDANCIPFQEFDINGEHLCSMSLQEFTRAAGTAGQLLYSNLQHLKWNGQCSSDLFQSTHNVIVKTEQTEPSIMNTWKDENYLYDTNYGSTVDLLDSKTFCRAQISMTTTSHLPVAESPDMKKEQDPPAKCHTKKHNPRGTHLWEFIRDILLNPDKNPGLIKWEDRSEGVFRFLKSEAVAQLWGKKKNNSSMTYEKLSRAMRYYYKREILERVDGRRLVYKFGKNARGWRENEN
The gist of the method: as §1

For another experiment, the target named is SPIB (Homo sapiens, UniProt Q01892 1-262). In outline:
as §1

The next experiment deals with ELF4 (Homo sapiens, UniProt Q99607 1-663). The gist of the method: as §1
Sequence of ELF4 (Q99607 whole entry): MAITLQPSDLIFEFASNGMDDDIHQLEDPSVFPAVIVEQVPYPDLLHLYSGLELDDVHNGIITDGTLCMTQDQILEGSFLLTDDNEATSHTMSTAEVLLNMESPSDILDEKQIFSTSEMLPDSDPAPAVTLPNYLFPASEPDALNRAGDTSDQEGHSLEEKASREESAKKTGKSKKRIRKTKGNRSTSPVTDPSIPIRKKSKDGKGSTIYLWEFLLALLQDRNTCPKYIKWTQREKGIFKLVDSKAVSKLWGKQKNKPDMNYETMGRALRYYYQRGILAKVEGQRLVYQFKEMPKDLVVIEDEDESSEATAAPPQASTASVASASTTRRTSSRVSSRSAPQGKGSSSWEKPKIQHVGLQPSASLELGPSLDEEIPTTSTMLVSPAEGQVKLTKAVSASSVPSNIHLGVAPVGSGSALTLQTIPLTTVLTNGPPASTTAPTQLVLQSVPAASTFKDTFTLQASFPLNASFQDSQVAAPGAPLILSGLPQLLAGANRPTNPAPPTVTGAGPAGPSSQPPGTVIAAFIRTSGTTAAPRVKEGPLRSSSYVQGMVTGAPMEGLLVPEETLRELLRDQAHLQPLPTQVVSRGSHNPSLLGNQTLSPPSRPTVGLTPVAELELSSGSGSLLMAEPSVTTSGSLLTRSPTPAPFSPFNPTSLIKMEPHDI
In another experiment the target is T5, ELK4 (Homo sapiens, UniProt P28324-2 1-405).
T5 sequence: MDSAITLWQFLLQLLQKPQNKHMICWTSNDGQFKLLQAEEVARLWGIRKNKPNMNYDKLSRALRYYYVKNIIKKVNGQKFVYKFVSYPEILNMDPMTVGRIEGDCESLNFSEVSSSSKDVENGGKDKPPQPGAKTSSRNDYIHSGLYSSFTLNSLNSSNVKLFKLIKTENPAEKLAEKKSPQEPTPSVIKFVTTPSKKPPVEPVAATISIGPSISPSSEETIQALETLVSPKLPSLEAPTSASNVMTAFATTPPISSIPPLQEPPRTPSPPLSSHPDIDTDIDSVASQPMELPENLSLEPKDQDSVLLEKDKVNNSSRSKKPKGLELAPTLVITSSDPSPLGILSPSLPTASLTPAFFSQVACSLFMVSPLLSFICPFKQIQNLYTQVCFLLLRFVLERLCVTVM
The gist of the method: as §1

Another experiment deals with T6, ELF3 (Homo sapiens, UniProt P78545 1-371).
T6 sequence: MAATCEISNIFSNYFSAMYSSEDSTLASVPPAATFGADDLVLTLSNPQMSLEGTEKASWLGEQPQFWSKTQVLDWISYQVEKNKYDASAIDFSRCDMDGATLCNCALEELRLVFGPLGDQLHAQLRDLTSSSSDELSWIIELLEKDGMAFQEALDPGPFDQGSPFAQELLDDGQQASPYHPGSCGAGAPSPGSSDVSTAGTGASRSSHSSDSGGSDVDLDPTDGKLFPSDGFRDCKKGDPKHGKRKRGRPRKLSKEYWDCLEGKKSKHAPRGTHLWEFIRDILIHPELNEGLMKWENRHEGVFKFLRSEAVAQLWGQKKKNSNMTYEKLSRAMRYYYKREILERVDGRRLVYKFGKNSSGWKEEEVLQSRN
The gist of the method: as §1

Another experiment addresses CRX (Homo sapiens, UniProt O43186 1-299). In outline: as §1
The target of a further experiment is ETV1 (Homo sapiens, UniProt P50549 1-477). In outline:
as §1

A further experiment has as its target T7, ETV3L (Homo sapiens, UniProt Q6ZN32 1-361).
T7 sequence: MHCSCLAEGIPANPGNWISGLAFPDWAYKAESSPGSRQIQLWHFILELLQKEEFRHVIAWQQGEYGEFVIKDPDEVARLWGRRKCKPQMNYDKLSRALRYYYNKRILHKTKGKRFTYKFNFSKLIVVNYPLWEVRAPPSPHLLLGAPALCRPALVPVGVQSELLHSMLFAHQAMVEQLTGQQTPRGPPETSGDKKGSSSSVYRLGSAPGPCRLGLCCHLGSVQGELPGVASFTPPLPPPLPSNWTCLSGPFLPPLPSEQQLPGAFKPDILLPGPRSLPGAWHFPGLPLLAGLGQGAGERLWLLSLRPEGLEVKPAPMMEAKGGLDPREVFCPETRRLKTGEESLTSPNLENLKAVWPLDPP
The gist of the method:
as §1

In another experiment the target is T8, ETS2 (Homo sapiens, UniProt P15036 1-469).
T8 sequence: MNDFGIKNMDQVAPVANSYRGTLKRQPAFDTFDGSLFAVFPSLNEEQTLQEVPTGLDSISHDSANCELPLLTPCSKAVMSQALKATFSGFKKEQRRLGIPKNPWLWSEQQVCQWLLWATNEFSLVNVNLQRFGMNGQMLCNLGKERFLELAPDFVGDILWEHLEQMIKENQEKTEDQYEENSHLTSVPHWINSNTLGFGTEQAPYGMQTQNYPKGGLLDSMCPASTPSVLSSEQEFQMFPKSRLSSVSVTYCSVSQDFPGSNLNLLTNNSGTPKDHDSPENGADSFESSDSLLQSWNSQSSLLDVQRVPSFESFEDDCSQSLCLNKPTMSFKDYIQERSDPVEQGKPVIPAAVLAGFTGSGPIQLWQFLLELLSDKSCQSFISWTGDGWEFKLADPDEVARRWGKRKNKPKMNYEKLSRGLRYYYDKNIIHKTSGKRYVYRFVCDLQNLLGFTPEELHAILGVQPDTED
In outline: as §1

A further experiment deals with T9, SPDEF (Homo sapiens, UniProt O95238 1-335).
T9 sequence: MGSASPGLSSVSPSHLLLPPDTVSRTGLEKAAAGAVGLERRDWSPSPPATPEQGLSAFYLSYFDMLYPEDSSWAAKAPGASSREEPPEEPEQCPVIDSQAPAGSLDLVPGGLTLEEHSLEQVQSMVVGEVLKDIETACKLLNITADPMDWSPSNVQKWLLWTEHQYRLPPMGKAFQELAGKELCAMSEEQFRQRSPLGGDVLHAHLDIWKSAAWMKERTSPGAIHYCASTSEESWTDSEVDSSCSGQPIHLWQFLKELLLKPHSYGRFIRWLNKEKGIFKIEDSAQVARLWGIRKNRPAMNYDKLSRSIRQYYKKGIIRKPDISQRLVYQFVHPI
In outline: as §1

Another experiment addresses T10, ETV7 (Homo sapiens, UniProt Q9Y603 1-341).
T10 sequence: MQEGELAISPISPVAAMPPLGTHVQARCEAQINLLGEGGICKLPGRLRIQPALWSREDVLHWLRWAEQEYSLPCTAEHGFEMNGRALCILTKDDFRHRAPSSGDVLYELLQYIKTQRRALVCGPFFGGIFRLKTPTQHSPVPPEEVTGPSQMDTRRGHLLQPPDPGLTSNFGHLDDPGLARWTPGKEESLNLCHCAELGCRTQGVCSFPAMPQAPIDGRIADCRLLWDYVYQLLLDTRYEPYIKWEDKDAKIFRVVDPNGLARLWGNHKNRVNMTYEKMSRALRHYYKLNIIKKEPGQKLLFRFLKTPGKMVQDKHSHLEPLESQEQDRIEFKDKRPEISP
The gist of the method: as §1

Sequence of ETV1 (P50549 whole entry): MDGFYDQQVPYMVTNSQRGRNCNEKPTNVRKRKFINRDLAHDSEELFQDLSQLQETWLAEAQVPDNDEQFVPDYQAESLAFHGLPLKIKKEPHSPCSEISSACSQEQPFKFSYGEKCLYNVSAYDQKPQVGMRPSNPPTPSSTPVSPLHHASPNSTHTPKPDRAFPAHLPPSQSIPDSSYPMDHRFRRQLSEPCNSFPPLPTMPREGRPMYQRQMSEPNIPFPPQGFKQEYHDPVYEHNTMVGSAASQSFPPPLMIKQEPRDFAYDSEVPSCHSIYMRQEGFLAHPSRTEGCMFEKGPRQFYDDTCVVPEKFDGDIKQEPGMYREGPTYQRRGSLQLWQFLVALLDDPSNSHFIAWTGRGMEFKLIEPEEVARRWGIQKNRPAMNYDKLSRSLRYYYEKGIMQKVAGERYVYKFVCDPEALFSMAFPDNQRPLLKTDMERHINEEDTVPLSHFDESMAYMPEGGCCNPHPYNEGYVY
Sequence of SPIB (Q01892 whole entry): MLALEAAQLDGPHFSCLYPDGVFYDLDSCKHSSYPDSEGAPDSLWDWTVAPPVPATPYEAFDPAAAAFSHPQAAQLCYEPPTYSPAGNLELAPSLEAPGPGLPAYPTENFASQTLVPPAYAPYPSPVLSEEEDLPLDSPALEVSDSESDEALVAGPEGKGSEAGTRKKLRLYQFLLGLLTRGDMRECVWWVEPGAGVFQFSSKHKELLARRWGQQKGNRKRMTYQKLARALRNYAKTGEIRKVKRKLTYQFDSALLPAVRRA
Sequence of ELF1 (P32519 whole entry): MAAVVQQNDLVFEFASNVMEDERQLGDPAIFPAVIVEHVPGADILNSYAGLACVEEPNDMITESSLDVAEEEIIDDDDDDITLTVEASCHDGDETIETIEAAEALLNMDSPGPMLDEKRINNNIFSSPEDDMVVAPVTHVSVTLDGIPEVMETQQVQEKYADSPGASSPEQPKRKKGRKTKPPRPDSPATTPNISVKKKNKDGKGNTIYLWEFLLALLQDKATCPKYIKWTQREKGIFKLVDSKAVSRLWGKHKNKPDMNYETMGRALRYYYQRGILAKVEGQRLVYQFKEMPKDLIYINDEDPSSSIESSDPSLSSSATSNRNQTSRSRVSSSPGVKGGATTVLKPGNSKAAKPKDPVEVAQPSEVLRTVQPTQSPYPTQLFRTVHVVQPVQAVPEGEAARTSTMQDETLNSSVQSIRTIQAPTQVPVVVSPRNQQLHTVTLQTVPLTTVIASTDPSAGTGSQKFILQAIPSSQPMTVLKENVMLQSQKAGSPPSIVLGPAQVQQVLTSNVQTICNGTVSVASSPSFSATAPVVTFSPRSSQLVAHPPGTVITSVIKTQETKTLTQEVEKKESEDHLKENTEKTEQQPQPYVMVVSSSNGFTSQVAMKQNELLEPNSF
Sequence of CRX (O43186 whole entry): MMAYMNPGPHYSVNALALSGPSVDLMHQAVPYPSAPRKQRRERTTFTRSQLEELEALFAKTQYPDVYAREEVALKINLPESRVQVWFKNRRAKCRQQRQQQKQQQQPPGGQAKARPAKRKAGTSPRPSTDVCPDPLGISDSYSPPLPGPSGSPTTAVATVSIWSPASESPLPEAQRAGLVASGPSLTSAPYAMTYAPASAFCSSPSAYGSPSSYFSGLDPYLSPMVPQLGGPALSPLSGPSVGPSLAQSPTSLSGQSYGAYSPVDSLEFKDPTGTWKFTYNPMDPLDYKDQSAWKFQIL

As to TGTGAT, the binding signal is 1.16 fold enrichment (6-mer frequency, TF over GST control) with FLI1; 1.01 fold enrichment (6-mer frequency, TF over GST control) in the experiment with GABPA; 1.06 fold enrichment (6-mer frequency, TF over GST control) in the experiment with ERG; 1.01 fold enrichment (6-mer frequency, TF over GST control) with ELF1; 1.03 fold enrichment (6-mer frequency, TF over GST control) with EHF; 1.01 fold enrichment (6-mer frequency, TF over GST control) with SPIB. Moreover, the binding signal with ELF4 is 1.05 fold enrichment (6-mer frequency, TF over GST control); in the experiment with ELK4, 1.07 fold enrichment (6-mer frequency, TF over GST control); with ELF3, 1.14 fold enrichment (6-mer frequency, TF over GST control); with CRX it was 1.12 fold enrichment (6-mer frequency, TF over GST control); in the experiment with ETV1 it was 1.08 fold enrichment (6-mer frequency, TF over GST control); with ETV3L, 1.01 fold enrichment (6-mer frequency, TF over GST control). Besides, the binding signal was 1.09 fold enrichment (6-mer frequency, TF over GST control) with ETS2; 1.06 fold enrichment (6-mer frequency, TF over GST control) with SPDEF; 1.05 fold enrichment (6-mer frequency, TF over GST control) in the experiment with ETV7.

The record behind these values is PMC7862700, “An all-to-all approach to the identification of sequence-specific readers for epigenetic DNA modifications on cytosine”.
